Activity calls are given as the source filed them.
Legend:
[1] = binders of probe aFSTL3 on microarray, primary screen, stem cell growth factor project, biochemical, small-molecule microarray, fluorescence 635/667 (AID 1064); settings: higher = more signal;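 also: measures binding of the biotinylated anti-FSTL3 antibody to printed compounds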
[2] = binders from COS7 lysate, DM2A8 probe, primary screen, torsin A project, cell lysate, small-molecule microarray, fluorescence 635/667 (AID 1065); settings: higher = more signal, COS7 lysate expressing mutant human TOR1A
[3] = binders of probe aFGF2 on microarray, primary screen, stem cell growth factor project, biochemical, small-molecule microarray, fluorescence 635/667 (AID 1067); settings: higher = more signal;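 also: measures binding of biotinylated aFGF2 protein to printed compounds on slides; z-score merges feature fluorescence and signal-to-noise across triplicate slides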
[4] = binders of probe aFGF10 on microarray, primary screen, stem cell growth factor project, biochemical, small-molecule microarray, fluorescence 635/667 (AID 1071); settings: higher = more signal;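 also: score merges 667 nm spot intensity and signal to noise from triplicate slides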
[5] = target: Neurogenic locus notch homolog protein 2 (Homo sapiens) (UniProt Q04721); assay: Notch2 binders on small-molecule microarrays, primary screen, biochemical, small-molecule microarray, 635 nm fluorescence, stem cell growth factors (AID 1073); settings: Notch2 binding, higher = more signal
[6] = target: Pro-neuregulin-1, membrane-bound isoform (Homo sapiens) (UniProt Q02297); assay: NRG1 binders on small-molecule microarrays, primary screen, psychiatric disease protein project, biochemical, small-molecule microarray, fluorescence 635/667 (AID 1075); settings: NRG1 binding, 635 nm fluorescence, higher = more signal;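 also: score combines 667 nm spot fluorescence with signal to noise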
[7] = tested on: Neuregulin-1 EGF-like domain; assay: binders of neuregulin-1 EGF-like domain, primary screen, biochemical, small-molecule microarray, 635 nm fluorescence (AID 1081); settings: small-molecule microarray binding, higher = more signal;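 also: binding of the protein to compounds printed on small-molecule microarray slides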
[8] = FRG1 promoter luciferase signal modulators, primary screen, FRG1 inhibition for FSHD, cell-based, C2C12 myotubes, firefly/Renilla luciferase, luminescence (AID 1084); settings: higher = more signal, called active from +8 up or from −8 down
[9] = binders of probe aFST on microarray, primary screen, stem cell growth factor project, biochemical, small-molecule microarray, fluorescence 635/667 (AID 1086); settings: higher = more signal;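 also: score merges 667 nm fluorescence with signal-to-noise of each printed compound spot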
[10] = binders of probe aHhip on microarray, primary screen, stem cell growth factor project, biochemical, small-molecule microarray, fluorescence 635/667 (AID 1087); settings: higher = more signal;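 also: score merges spot fluorescence at 667nm with spot signal to noise ratio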
[11] = tested on: PRMT1 (protein arginine N-methyltransferase 1); assay: PRMT1 binders on small-molecule microarrays, primary screen, biochemical, small-molecule microarray, 635 nm fluorescence (AID 1088); settings: small-molecule microarray binding, higher = more signal;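 also: binding of Prmt1 protein to compounds spotted on small-molecule microarray slides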
[12] = yeast growth modulation, basal conditions, primary screen, YJM789 clinical isolate, OD600, 24 h (AID 1089);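 also: growth of clinical yeast isolate S. cerevisiae YJM 789 seeded 1000 cells per well; test concentration not given here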; settings: S. cerevisiae YJM789 growth, higher = more signal, called active from +8 up or from −8 down
[13] = fission yeast growth modulation, primary screen, strain 972, OD600, 24 h, no modulator (AID 1090);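 also: basal condition with compound alone and no growth modifier present; test concentration not given here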; settings: S. pombe 972 growth, higher = more signal, called active from +8 up or from −8 down
[14] = S. cerevisiae growth modulation with rapamycin, primary screen, strain BY4716, OD600, 96 h (AID 1091); settings: higher = more signal, called active from +8 up or from −8 down; also: test concentration not given here
[15] = target: Torsin-1A-interacting protein 2 (Homo sapiens) (UniProt Q8NFQ8); assay: LULL1 binders on small-molecule microarray, primary screen, cell lysate, human LULL1 lysate, 635/667 nm fluorescence (AID 1092); settings: hLULL1 lysate binding, 635 nm fluorescence, higher = more signal;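 also: probe is lysate of COS7 cells overexpressing human LULL1; score merges per-feature 667 nm fluorescence with signal-to-noise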
[16] = E. coli growth modulation, two-sided OD650, primary screen, E. coli filamentation project, strain DRC41, 24 h (AID 1093); settings: OD650, 24 h, higher = more signal, called active from +8 up or from −8 down;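 also: MC1000 strain lacking acrAB efflux and sulA so SOS filamentation is blocked; test concentration not given here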
[17] = small-molecule microarray binders of probe aLefty2, primary screen, biochemical, biotinylated probe, 635/667 nm fluorescence (AID 1094); settings: higher = more signal;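 also: score merges spot fluorescence near 667 nm with spot signal-to-noise ratio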
[18] = tested on: Noggin (protein binding on small-molecule microarray); assay: Noggin binders on small-molecule microarray, primary screen, biochemical, 635/667 nm fluorescence (AID 1095); settings: 635 nm fluorescence, higher = more signal;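 also: score merges 667 nm feature fluorescence with signal to noise over triplicate slides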
[19] = target: Neurogenic locus notch homolog protein 3 (Homo sapiens) (UniProt Q9UM47); assay: NOTCH3 binders on small-molecule microarray, primary screen, biochemical, 635/667 nm fluorescence (AID 1096); settings: NOTCH3 binding, 635 nm fluorescence, higher = more signal
[20] = small-molecule microarray binders of probe aEGFR, primary screen, biochemical, biotinylated probe, 635/667 nm fluorescence (AID 1097); settings: higher = more signal;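 also: probe is a biotinylated anti-EGFR antibody binding compounds printed on slides; score combines fluorescence near 667 nm and signal to noise of each spot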

Sequence of Pro-neuregulin-1, membrane-bound isoform (Homo sapiens) (Q02297 whole entry, looked up, the tested form may be a part, canonical isoform): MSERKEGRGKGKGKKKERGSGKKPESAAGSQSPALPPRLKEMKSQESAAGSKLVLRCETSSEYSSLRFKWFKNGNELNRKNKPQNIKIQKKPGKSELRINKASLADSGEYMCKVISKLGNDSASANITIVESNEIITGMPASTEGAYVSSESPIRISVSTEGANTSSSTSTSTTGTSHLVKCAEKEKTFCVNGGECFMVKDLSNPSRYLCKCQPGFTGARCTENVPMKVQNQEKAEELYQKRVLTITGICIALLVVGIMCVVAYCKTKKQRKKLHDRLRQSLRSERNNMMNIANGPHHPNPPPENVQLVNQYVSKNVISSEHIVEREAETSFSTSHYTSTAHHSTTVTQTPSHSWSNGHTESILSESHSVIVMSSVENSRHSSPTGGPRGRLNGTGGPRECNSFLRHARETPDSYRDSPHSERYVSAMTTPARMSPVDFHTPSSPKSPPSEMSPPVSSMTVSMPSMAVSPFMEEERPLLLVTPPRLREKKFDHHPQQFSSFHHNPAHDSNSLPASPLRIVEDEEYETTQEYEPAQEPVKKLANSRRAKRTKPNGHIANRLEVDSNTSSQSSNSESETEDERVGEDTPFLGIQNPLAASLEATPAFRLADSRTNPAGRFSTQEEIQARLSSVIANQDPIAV
Sequence of Torsin-1A-interacting protein 2 (Homo sapiens) (Q8NFQ8 whole entry, looked up): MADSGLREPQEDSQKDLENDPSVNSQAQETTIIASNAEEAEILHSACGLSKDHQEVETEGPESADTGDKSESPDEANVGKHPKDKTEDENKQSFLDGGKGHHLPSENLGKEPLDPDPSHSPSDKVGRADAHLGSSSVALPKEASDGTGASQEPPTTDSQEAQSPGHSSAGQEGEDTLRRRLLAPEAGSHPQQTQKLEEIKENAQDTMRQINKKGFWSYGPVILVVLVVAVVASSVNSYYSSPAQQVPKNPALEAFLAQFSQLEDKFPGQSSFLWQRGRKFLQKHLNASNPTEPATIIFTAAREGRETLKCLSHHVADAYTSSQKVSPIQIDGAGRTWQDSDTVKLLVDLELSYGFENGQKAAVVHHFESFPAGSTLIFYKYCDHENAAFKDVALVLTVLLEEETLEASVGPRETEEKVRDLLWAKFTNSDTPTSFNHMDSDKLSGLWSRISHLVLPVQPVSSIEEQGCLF
Sequence of Neurogenic locus notch homolog protein 3 (Homo sapiens) (Q9UM47 whole entry, looked up): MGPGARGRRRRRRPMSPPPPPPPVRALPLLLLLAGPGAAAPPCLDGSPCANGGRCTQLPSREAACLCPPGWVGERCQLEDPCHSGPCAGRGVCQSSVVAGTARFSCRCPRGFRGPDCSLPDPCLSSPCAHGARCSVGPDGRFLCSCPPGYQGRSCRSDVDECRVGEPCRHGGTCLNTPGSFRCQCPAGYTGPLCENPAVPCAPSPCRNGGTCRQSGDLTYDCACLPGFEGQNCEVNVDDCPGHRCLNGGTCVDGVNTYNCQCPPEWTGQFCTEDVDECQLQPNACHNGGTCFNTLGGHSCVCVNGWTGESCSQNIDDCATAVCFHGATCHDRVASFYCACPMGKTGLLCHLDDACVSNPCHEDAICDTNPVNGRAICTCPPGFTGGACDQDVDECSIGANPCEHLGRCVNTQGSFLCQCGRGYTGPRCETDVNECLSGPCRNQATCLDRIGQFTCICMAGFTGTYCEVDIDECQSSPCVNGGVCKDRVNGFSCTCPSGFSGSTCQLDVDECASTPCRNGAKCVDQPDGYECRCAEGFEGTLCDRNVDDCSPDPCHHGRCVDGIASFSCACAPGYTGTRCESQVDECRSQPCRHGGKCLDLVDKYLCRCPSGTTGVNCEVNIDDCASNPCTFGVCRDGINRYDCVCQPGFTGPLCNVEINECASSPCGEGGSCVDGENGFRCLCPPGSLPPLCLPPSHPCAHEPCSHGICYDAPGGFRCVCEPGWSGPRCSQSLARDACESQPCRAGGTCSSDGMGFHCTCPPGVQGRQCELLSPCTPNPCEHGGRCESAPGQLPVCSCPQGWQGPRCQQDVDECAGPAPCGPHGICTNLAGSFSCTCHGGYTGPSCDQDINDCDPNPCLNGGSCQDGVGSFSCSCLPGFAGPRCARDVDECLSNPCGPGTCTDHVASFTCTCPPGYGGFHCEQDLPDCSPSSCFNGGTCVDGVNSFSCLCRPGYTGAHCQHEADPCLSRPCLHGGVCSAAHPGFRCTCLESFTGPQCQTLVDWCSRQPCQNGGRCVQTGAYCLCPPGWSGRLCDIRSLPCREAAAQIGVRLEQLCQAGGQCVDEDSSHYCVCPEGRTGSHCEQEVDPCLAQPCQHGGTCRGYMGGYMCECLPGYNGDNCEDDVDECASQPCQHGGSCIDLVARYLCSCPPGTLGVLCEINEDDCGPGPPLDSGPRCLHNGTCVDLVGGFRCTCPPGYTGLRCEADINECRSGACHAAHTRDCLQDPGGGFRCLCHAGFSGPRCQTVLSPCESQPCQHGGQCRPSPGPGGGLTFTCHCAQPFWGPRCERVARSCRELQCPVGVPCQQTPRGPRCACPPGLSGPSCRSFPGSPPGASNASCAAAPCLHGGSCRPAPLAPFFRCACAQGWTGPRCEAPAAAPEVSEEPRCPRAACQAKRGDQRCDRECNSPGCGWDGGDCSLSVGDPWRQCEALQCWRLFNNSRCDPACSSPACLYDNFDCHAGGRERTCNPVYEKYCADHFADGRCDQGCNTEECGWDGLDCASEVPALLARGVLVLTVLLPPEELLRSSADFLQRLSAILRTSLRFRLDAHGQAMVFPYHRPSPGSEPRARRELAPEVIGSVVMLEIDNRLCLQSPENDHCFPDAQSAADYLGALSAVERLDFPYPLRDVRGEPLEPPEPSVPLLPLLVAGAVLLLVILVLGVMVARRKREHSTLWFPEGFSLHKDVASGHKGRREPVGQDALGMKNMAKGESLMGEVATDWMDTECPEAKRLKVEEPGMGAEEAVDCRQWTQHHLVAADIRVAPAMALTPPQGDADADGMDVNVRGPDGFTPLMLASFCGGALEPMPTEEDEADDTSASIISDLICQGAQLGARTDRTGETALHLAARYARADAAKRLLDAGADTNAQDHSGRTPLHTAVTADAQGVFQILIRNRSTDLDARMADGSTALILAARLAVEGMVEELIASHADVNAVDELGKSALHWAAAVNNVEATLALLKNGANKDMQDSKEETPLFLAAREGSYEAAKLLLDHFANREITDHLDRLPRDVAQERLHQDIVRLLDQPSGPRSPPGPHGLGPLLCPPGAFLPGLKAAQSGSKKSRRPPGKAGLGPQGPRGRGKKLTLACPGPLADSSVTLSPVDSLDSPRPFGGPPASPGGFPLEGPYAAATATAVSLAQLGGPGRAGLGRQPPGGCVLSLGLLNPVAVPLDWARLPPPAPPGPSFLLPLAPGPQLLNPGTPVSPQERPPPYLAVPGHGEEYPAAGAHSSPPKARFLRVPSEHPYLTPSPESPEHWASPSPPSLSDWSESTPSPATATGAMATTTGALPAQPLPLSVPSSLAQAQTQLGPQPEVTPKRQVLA

C=CCNC(=O)[C@H]1[C@@H]2C(=O)O[C@@H](c3ccccc3)[C@@H](c3ccccc3)N2[C@@H](c2ccccc2OCCO)[C@]12C(=O)Nc1ccc(C#CCCO)cc12
composite z-score [1]: 0.103 | composite z-score [2]: -0.773 | composite z-score [3]: 0.882 | composite z-score [4]: -0.0077 | composite z-score [5]: 0.119 | composite z-score [6]: 0.82 | composite z-score [7]: 0.537 | z-score [8]: -5.02 (inactive) | composite z-score [9]: -0.155 | composite z-score [10]: 0.142 | composite z-score [11]: -0.294 | z-score [12]: 1.69 (inactive) | z-score [13]: -0.648 (inactive) | z-score [14]: 4.32 (inactive) | composite z-score [15]: 2.24 | z-score [16]: -0.462 (inactive) | composite z-score [17]: -0.0617 | composite z-score [18]: -0.76 | composite z-score [19]: -0.104 | composite z-score [20]: -0.0353

O=C(NCCN1CCOCC1)C1N=C(c2ccc(OCCCO)cc2)N(c2ccccc2)O1 (stereo not given)
composite z-score [1]: 0.377 | composite z-score [2]: 1.4 | composite z-score [3]: 0.071 | composite z-score [4]: 0.318 | composite z-score [5]: 1.48 | composite z-score [6]: 0.561 | composite z-score [7]: 1.3 | z-score [8]: 4.31 (inactive) | composite z-score [9]: 0.524 | composite z-score [10]: 0.075 | composite z-score [11]: 1.54 | z-score [12]: -0.101 (inactive) | z-score [13]: -0.251 (inactive) | z-score [14]: -0.36 (inactive) | composite z-score [15]: 3.22 | z-score [16]: 1 (inactive) | composite z-score [17]: 0.443 | composite z-score [18]: 1.19 | composite z-score [19]: 0.0538 | composite z-score [20]: -0.0099

O=C1C[C@@](C(=O)NCC(F)(F)F)(c2ccc([N+](=O)[O-])cc2)[C@@H](c2ccc(CO)cc2I)N1C1CCCCC1
composite z-score [1]: -0.0205 | composite z-score [2]: 0.95 | composite z-score [3]: -0.0257 | composite z-score [4]: 0.19 | composite z-score [5]: 1.46 | composite z-score [6]: 0.811 | composite z-score [7]: 1.24 | z-score [8]: 0.467 (inactive) | composite z-score [9]: 0.414 | composite z-score [10]: -0.0994 | composite z-score [11]: 1.55 | z-score [12]: -0.732 (inactive) | z-score [13]: 0.294 (inactive) | z-score [14]: 1.16 (inactive) | composite z-score [15]: 2.52 | z-score [16]: -0.426 (inactive) | composite z-score [17]: 0.0524 | composite z-score [18]: 0.572 | composite z-score [19]: 1.09 | composite z-score [20]: 0.0721

Cc1ccccc1C(O)C1C=CC2C(=O)N(c3ccccc3)C(=O)C2N1Nc1ccc(C(C)C)cc1 (stereo not given)
composite z-score [1]: -0.0476 | composite z-score [2]: -0.0455 | composite z-score [3]: 0.0536 | composite z-score [4]: 0.82 | composite z-score [5]: 1.5 | composite z-score [6]: 1.27 | composite z-score [7]: 0.592 | z-score [8]: -0.729 (inactive) | composite z-score [9]: 1.41 | composite z-score [10]: 0.142 | composite z-score [11]: 1.13 | z-score [12]: 1.38 (inactive) | z-score [13]: 0.0135 (inactive) | z-score [14]: 0.798 (inactive) | composite z-score [15]: 2.3 | z-score [16]: -1.89 (inactive) | composite z-score [17]: -0.0675 | composite z-score [18]: -0.0693 | composite z-score [19]: 1.07 | composite z-score [20]: 0.0461

COC(=O)c1c(CC[C@@H](CO)NC(=O)NCCn2cc(C3(O)CCCC3)nn2)oc(C(C)=O)c1C(=O)OC
composite z-score [1]: -0.465 | composite z-score [2]: 0.24 | composite z-score [3]: 0.127 | composite z-score [4]: 0.173 | composite z-score [5]: -0.119 | composite z-score [6]: 0.718 | composite z-score [7]: 0.685 | z-score [8]: -0.598 (inactive) | composite z-score [9]: -0.204 | composite z-score [10]: -0.184 | composite z-score [11]: 0.463 | z-score [12]: -0.539 (inactive) | z-score [13]: -0.263 (inactive) | z-score [14]: -0.0147 (inactive) | composite z-score [15]: 3.24 | z-score [16]: -0.918 (inactive) | composite z-score [17]: -0.23 | composite z-score [18]: 0.0587 | composite z-score [19]: -0.33 | composite z-score [20]: -0.0778

CCC[C@@H]1C[C@@]1(CCC)[C@@H](NC(=O)c1ccccc1)c1cccc(Cl)c1
composite z-score [1]: 1.63 | composite z-score [2]: 0.249 | composite z-score [3]: 0.783 | composite z-score [4]: 0.948 | composite z-score [5]: 1.47 | composite z-score [6]: 0.753 | composite z-score [7]: 1.09 | z-score [8]: 0.379 (inactive) | composite z-score [9]: 2.29 | composite z-score [10]: 0.53 | composite z-score [11]: 0.596 | z-score [12]: 1.47 (inactive) | z-score [13]: 1.52 (inactive) | z-score [14]: 2.12 (inactive) | composite z-score [15]: 3.23 | z-score [16]: -0.452 (inactive) | composite z-score [17]: 0.497 | composite z-score [18]: 0.149 | composite z-score [19]: 1.15 | composite z-score [20]: 0.913

COC(=O)[C@@]1(Cc2ccc(F)cc2)[C@H]2c3cc(C(=O)N(C)C)n(Cc4ccc(Cl)c(C(F)(F)F)c4)c3C[C@H]2CN1C(=O)c1ccccc1
composite z-score [1]: 1.15 | composite z-score [2]: 1.65 | composite z-score [3]: -0.0355 | composite z-score [4]: 0.215 | composite z-score [5]: 1.74 | composite z-score [6]: 1.83 | composite z-score [7]: 1.31 | z-score [8]: 1.3 (inactive) | composite z-score [9]: 1.71 | composite z-score [10]: -0.0296 | composite z-score [11]: 1.31 | z-score [12]: 0.44 (inactive) | z-score [13]: 1.29 (inactive) | z-score [14]: 1.69 (inactive) | composite z-score [15]: 3.62 | z-score [16]: -0.824 (inactive) | composite z-score [17]: 0.395 | composite z-score [18]: -0.602 | composite z-score [19]: 1.02 | composite z-score [20]: 0.231

CC(C)C[C@@H]1NC(=O)[C@H](C(C)C)NC(=O)[C@@]23C(=O)N[C@@H](Cc4ccccc4)C2[C@H](C)[C@@]2(C)O[C@H]2C3/C=C/CC/C=C/CNC1=O (stereo not given in full)
composite z-score [1]: -0.368 | composite z-score [2]: 0.0032 | composite z-score [3]: -0.144 | composite z-score [4]: 0.518 | composite z-score [5]: 0.729 | composite z-score [6]: 0.133 | composite z-score [7]: 1.02 | z-score [8]: -0.537 (inactive) | composite z-score [9]: 0.0815 | composite z-score [10]: -0.0061 | composite z-score [11]: 1.55 | z-score [12]: -0.0106 (inactive) | z-score [13]: -0.328 (inactive) | z-score [14]: -0.522 (inactive) | composite z-score [15]: 2.27 | z-score [16]: -0.215 (inactive) | composite z-score [17]: -0.0346 | composite z-score [18]: 0.782 | composite z-score [19]: 1.03 | composite z-score [20]: -0.096

O=C1[C@@]23C=C(Br)[C@H](C[C@@H]2CCOC3)[C@@]12CO2
composite z-score [1]: -0.655 | composite z-score [2]: 0.113 | composite z-score [3]: -0.103 | composite z-score [4]: 0.283 | composite z-score [5]: 0.306 | composite z-score [6]: -0.213 | composite z-score [7]: -0.1 | z-score [8]: -0.413 (inactive) | composite z-score [9]: -0.0444 | composite z-score [10]: 0.0373 | composite z-score [11]: -0.414 | z-score [12]: 0.24 (inactive) | z-score [13]: -2.31 (inactive) | z-score [14]: -0.582 (inactive) | composite z-score [15]: 0.102 | z-score [16]: -0.0015 (inactive) | composite z-score [17]: -0.217 | composite z-score [18]: 0.721 | composite z-score [19]: 0.372 | composite z-score [20]: 0.0372
